We go through four compounds from PubChem BioAssay AID488913 (National Center for Advancing Translational Sciences (NCATS), 2010).

Results filed as inconclusive are left out. A number with no mark means an inactive call. Calls of active or inactive are those of the source. Calls come from the whole dose curve; as a rule, active = well fitted inhibition curve with a large enough effect; inconclusive = small, poorly fitted or top-dose-only effect, or effect the other way; inactive = no such curve, though single readings can be large or run the other way.

The test can be described thus: Confirmation Concentration-Response Assay for lipid storage modulators: for probe SAR. The note with it: Drosophila S3 cells, BODIPY lipid droplet fluorescence, 18-24 h; series mostly up to 46.1 µM; activity change, negative = lipid storage inhibition: at the top concentration. From the text:
NIH Molecular Libraries Probe Production Centers Network [MLPCN] NIH Chemical Genomics Center [NCGC] MLPCN Grant: 1 R03 MH085686-01 Assay Submitter (PI): Beller, Mathias; Max-Planck-Institut fur Biophysikalische Chemie NCGC Assay Overview: Storing lipids as a reservoir for energy or the anabolism of elementary metabolites is a common feature of probably all cells and is conserved from bacteria to humans. The universal cellular lipid storage organelle is the so-called lipid storage droplet (LD). Although ubiquitous, LDs share a simple structure composed of a hydrophobic core that harbors the storage lipids, which is shielded by a droplet-specific phospholipid monolayer to which proteins are attached. The current model of LD biogenesis involves an incorporation of the lipid core into the membrane leaflets of the endoplasmic reticulum (ER) followed by a subsequent budding-like maturation of a LD, which ultimately pinches off. Once released, LD volume can increase by localized lipogenesis or fusion of existing droplets. Storage lipids are re-mobilized enzymatically by lipase activity. Lipase regulation in the adipocyte is heavily studied and involves multiple components including catecholamine signaling, the LD-associated proteins Perilipin and comparative gene identification-58 (CGI-58) and at least two lipases named hormone sensitive lipase (HSL) and adipocyte triglyceride lipase (ATGL). LD regulation outside of the adipocyte is poorly understood and only few components are known. However, there is an urgent need to learn more about ectopic fat depots as mislocalized storage of lipids, for example in the liver or muscle, is an eminent health problem associated with insulin resistance or the metabolic syndrome. We developed a laser-scanning cytometer assay to enable 1,536-well screening and combined the results of the small molecules screen with an RNAi database based on lipid storage.
We dispensed 4 uL of cells at 1.25 x 10^6 cells/mL into LoBase Aurora COC 1,536-well plates (black walled, clear bottom) with a bottle-valve solenoid-based dispenser (Aurora) to obtain 5,000 cells/well. Triacsin C (Sigma-Aldrich T-4540), an inhibitor of long-chain fatty acyl CoA synthetase that blocks synthesis of triglycerides, was used as a positive control for lipid under-storage. […] Fluorescence was detected by excitation of the fluorophores with a 488-nm laser on an Acumen Explorer (TTP Lab Tech). […] Cells were detected using channel 3 (575- 640 nm) with 5-um width and 100-um depth filters. The ratio of the total intensity in PMT channel 1 over total intensity of channel 3 was also calculated. […]
As for `CCOC(=O)C1CCN(C(=O)C2(NC(=O)Nc3ccccc3Cl)CCCC2)CC1`, the Potency was 787 nM (active).

Consider `CCC/C=C/C/C=C/C=C/C=N/NN=O`, for which the Potency is 791 nM (active).

As to `CCOc1ccc(CCNC(=O)c2ccccc2)cc1OCC`, the “activity change, negative = lipid storage inhibition” value was 32.2%.

In the case of `CCOc1ccc(CCNC(=O)c2cc3sccc3n2Cc2ccc(F)cc2F)cc1OCC`, the Potency was 56 nM (active).
